11 compounds from PubChem BioAssay can be followed below.

Activity calls are given as the source filed them.

The test system of one experiment is Wnt5a (protein binding on small-molecule microarray). Nature of the experiment: Wnt5a binders on small-molecule microarray, primary screen, biophysical, 635/667 nm fluorescence (AID 1142).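 Further: fluorescence read at 667 nm with signal to noise per printed feature.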 To be noted: 635 nm fluorescence, higher = more signal.
Regarding `CCOC(=O)[C@H](CC(C)C)NC(=O)CCC1CC(OC(=O)NCc2ccc3c(c2)OCO3)CC2(CCCC(COC(=O)NCc3cccc(C(F)(F)F)c3)O2)O1` (stereo partly specified), the composite z-score is -0.194. On the same count and under the same terms, to `CCN1C(=O)[C@H]2[C@H]3[C@H](O)[C@H](O)CC(=NOCC(C)C)[C@@H]3CC[C@H]2C1=O` belongs -0.111. As for `COC(=O)[C@H](C)NC(=O)CCC1CC(OC(=O)NCCc2ccc(F)cc2)CC2(CCCC(COC(=O)NCCC(C)C)O2)O1` (stereo partly specified), the composite z-score is 0.255. Same read-out and setting: to `C=CC[C@@H]1C=C[C@H](ON=C(C)CCN2CCc3nc(-c4ccccc4)c(-c4ccccc4)cc3C2)[C@@H](CO)O1` belongs 0.0399.

Test system in another experiment: not listed separately
Nature of the experiment: cell viability in Huh7 cells, primary screen, cytotoxicity control for HCV replication inhibitor project, CellTiter-Glo luminescence, basal, 48 h (AID 1143).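 Further: Huh7 hepatoma cells carrying a hepatitis C replication reporter with no stimulus; test concentration not given here.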 Particulars: Huh7 HCV replicon, higher = more signal, called active from +8 up or from −8 down. Background: Cellular ATP, detected with luciferase, serves as a proxy for viable cell number.
Turning to `CC(C)[C@@H](OCc1ccccc1)[C@H](C)C=NOC[C@@H](O)COCc1ccco1`, the z-score is -0.33 (inactive). Same read-out and setting: the same measure for `CC(C)(C)N1C(=O)[C@H]2[C@H]3[C@H](O)C=CC(=O)[C@@H]3CC[C@H]2C1=O`: 0.536 (inactive). Regarding `CCOC(=O)[C@H](CC(C)C)NC(=O)CCC1CC(OC(=O)NCc2cccc3ccccc23)CC2(CCCC(COC(=O)NCCOC)O2)O1` (stereo partly specified), the z-score is -1.3 (inactive). The same measure, in the same setting: to `Cc1ccc(S(=O)(=O)n2c3ccccc3c3nnc(C(=O)c4ccccc4)nc32)cc1` belongs -0.472 (inactive). On the same count and under the same terms, to `CCN1C(=O)[C@H]2[C@H]3[C@H](O)[C@H](O)CC(=NOC[C@H]4O[C@H](c5ccccc5)C=C[C@@H]4Oc4ccc(OC)cc4)[C@@H]3CC[C@H]2C1=O` belongs -0.509 (inactive); to `Cc1cc2c(c(=O)o1)[C@@H](O)[C@H]1O[C@H]1C2=O`, 0.773 (inactive). On the same count and under the same terms, the same measure for `C#CCCCON=C1C[C@@H](O)[C@@H](O)[C@@H]2[C@@H]3C(=O)N(c4cccc(Oc5ccccc5)c4)C(=O)[C@@H]3CC[C@H]12`: -0.593 (inactive).
